According to PubChem BioAssay (NCI):
The panel holds about 83,000 compounds, 20% with a hit somewhere; the sample as a whole holds those more often.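 Step 1: grow cells in 96-well plates. Step 2: add test compound at a single concentration. Step 3: incubate 48 h. Step 4: record percent growth.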 The source made the active and inactive calls. Rule for the calls: active = growth percent below 10; inactive = the rest.

What was measured:
Experiment in all cases: NCI-60 one-dose screen, 48 h (100 = growth as untreated, 0 = no growth, -100 = all killed)
Details in all cases: 10 µM unless noted
[1] = test system: EKVX NSCLC
[2] = test system: SN12C renal
[3] = test system: TK-10 renal
[4] = test system: ACHN renal
[5] = test system: CAKI-1 renal
[6] = test system: A498 renal
[7] = test system: CCRF-CEM leukemia
[8] = test system: MOLT-4 leukemia
[9] = test system: UO-31 renal

Measured: growth

CN1CCN(c2nc(C3=C(c4c[nH]c5ccccc45)C(=O)NC3=O)c3ccccc3n2)CC1
inactive: [1] 82.6% | [2] 92.3% | [3] 47.3% | [4] 70.2% | [5] 54.9% | [6] 75.1% | [7] 100% | [8] 74.7%

O=C(COc1cccc(/C=C2\Cc3ccc(Cl)cc3C2=O)c1)Nc1nccs1
active: [9] -68%
inactive: [1] 98.1% | [2] 89.3% | [3] 142% | [4] 91.8% | [5] 78.2% | [6] 98.3% | [8] 37.3%

O=C(NOC[C@H](O)CO)c1ccc(F)c(F)c1Nc1ccc(I)cc1F
inactive: [1] 57.6% | [2] 49.5% | [3] 41.4% | [4] 47.6% | [5] 34.3% | [7] 83.7% | [8] 66.6%
active: [6] -19.9%

CO[C@@H](C(=O)N1Cc2[nH]nc(NC(=O)c3ccc(N4CCN(C)CC4)cc3)c2C1)c1ccccc1
active: [3] 9.33% | [6] -37%
inactive: [1] 59.3% | [9] 50.7% | [4] 41.9% | [5] 17.3% | [7] 51.5% | [8] 31%

Cc1cc(NCC(=O)Nc2ccc(-c3nc4ccccc4s3)cc2)no1
inactive: [1] 108% | [2] 102% | [3] 92.1% | [4] 111% | [5] 104% | [6] 89.7% | [7] 53.7% | [8] 46.7%

CCCCn1c(C)nc2cc(Nc3nc(N4CCCCC4)nc4nc[nH]c34)ccc21
active: [8] 9.09%
inactive: [1] 52.5% | [9] 28.1% | [3] 57.2% | [4] 36.8% | [5] 31.1% | [6] 34.3% | [7] 46.6%

CCN(CC)CCOc1ccc(/C(=C(\C)c2ccc(Cl)cc2)c2ccc(Cl)cc2)cc1
inactive: [1] 88.6% | [9] 64.8% | [3] 87.6% | [4] 94.5% | [5] 83.4% | [6] 79.6% | [7] 43.1% | [8] 50.7%

COc1ccc(-c2cnc(-c3ccc(Cl)cc3)[nH]2)cc1OC
inactive: [1] 117% | [9] 95.4% | [3] 139% | [4] 103% | [5] 121% | [6] 90.6% | [8] 106%

Ic1ccccc1-c1ccccc1
inactive: [1] 120% | [9] 85.5% | [3] 106% | [4] 109% | [5] 111% | [6] 89.8% | [7] 90.1% | [8] 101%

CC/C(=C(\c1ccc(OCCN2CCCCCCC2)cc1)c1ccc(OC(=O)C2CCCCC2)cc1)c1ccc(Cl)cc1
inactive: [1] 105% | [9] 73.8% | [3] 110% | [4] 97.2% | [5] 93.8% | [6] 63.7% | [7] 88.9% | [8] 88.9%

N#Cc1c(-c2ccc(Cl)cc2)csc1NC(=O)Nc1cccc(C(F)(F)F)c1
inactive: [1] 17.3% | [3] 20.1% | [5] 27.8% | [6] 13.8% | [7] 14.1%
active: [9] -2.89% | [4] 1.09% | [8] 7.5%

CCOC(=O)c1sc(NC(=O)COc2ccc(/C=C3\Cc4ccc(Cl)cc4C3=O)cc2)nc1C
inactive: [1] 111% | [3] 149% | [4] 102% | [5] 96.1% | [6] 143% | [8] 60.6%

CCN(CCCOc1ccc2c(Nc3cc(CC(=O)Nc4cccc(F)c4)[nH]n3)ncnc2c1)CCOP(=O)(O)O
inactive: [1] 99.3% | [9] 69.3% | [3] 83.9% | [4] 95.5% | [5] 58.1% | [6] 98.4% | [7] 51.4% | [8] 46.5%

CC(C)[C@@H]1CC[C@@H]2[C@@H]1[C@H](OC(=O)/C=C/c1ccccc1)[C@]1(C(C)C)C[C@@H](OC(=O)CO)[C@@]2(C)O1
active: [6] -51.8%
inactive: [1] 63% | [2] 49.7% | [3] 94.9% | [4] 17% | [5] 65.5% | [7] 77.1% | [8] 58.4%

CNc1ncc2cc(-c3cc(NC(=O)NCCC(C)(C)C)c(F)cc3C)c(C)nc2n1
active: [9] 3.87% | [3] -4.98% | [4] 5.23% | [5] 4.36% | [6] -35.4%
inactive: [1] 29.4% | [7] 63.1% | [8] 20.6%

Nc1nc(N)c2nc(-c3cccc(O)c3)c(-c3cccc(O)c3)nc2n1
inactive: [1] 82.2% | [9] 65.9% | [3] 80.9% | [4] 69.3% | [5] 67.7% | [6] 74.9% | [7] 66.3% | [8] 90.6%
